High-throughput results from PubChem BioAssay.
In the library only some 10% were active in any assay of this set; here they are far more common.
HEK cytotox – Cytotoxic Profiling in HEK 293 Cell Line of Diverse Libraries Using Quantitative High-Throughput Screening. HEK 293 viability, ATP luminescence (CellTiter-Glo), 48-72 h. Potency, µM (series often up to 115 µM), hits mostly inhibitors. 94,000 compounds, 6.6% hits. AID 1345083, 2018; note: nearly all actives have a fitted effect of over 60% in size
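qHTS cytotoxicity; HEK 293, 250 cells/well; compound pinned; 48 or 72 hr, 37 degree Celsius, 5% CO2, 95% humidity; CellTiter-Glo, 10 min RT; luminescence (ATP).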
3T3 cytotox – Cytotoxic Profiling in NIH 3T3 Cell Line of Diverse Libraries Using Quantitative High-Throughput Screening; NIH 3T3 viability, CellTiter-Glo ATP luminescence, 48-72 h; Potency, µM (doses to about 96.7 µM), most hits filed as inhibitors; 94,000 compounds, 4.3% hits; AID 1345082, 2018; note: nearly all actives have a fitted effect of over 55% in size
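ATP-dependent luminescence (CellTiter-Glo) served as the viability signal for NIH 3T3 cells treated with compound for 48 or 72 hr at 37 °C.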
FLuc inh-1 – Firefly luciferase inhibition profiling of diverse chemical library using quantitative high-throughput screening | purified P. pyralis luciferase, luminescence, biochemical | Potency, µM (doses to about 115 µM), most hits filed as inhibitors | 76,000 compounds, 2.5% hits | AID 1347043, 2019; note: nearly all actives have a fitted effect of over 65% in size
Target sequence (P08659 whole entry, looked up): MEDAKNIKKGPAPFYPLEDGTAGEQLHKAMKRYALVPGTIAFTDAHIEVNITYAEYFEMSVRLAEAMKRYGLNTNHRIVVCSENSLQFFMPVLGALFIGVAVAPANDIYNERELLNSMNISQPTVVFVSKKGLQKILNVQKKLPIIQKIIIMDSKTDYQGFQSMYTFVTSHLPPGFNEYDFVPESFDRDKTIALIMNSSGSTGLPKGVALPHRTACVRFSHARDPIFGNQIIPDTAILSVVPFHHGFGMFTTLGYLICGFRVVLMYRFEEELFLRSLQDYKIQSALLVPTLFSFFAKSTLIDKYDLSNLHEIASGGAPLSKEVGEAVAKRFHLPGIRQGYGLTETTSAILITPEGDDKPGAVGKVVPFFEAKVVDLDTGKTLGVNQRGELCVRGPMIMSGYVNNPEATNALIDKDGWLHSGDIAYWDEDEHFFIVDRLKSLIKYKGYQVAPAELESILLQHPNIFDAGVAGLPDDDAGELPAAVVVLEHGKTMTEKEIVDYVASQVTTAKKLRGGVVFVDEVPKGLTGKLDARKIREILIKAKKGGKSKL
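Luminescence read by CCD imaging after purified firefly luciferase (10nM final) was added to substrate buffer holding 10uM D-luciferin and 10uM ATP, pH 7.5, pre-dosed with compound.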
hNpr1 antagonist – Natriuretic polypeptide receptor (hNpr1) antagonism - Primary qHTS. Potency, µM (series often up to 46.3 µM), hits mostly inhibitors. 76,000 compounds, 1.6% hits. HEK293 hNpr1 GloSensor cGMP, ANP-stimulated luminescence. Atrial natriuretic peptide receptor 1 (Homo sapiens), P16066; calls by dose curve; note: nearly all actives have a fitted effect of over 60% in size
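Compound pre-incubated 30 min at room temperature on GloSensor-loaded HEK293 cells stably carrying hNpr1 and the pGS-40F cGMP biosensor. Stimulation uses hNppA at 0.1 nM final; luminescence is taken at baseline and 20 min post-agonist.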
GPT2 inhibitor – Primary qHTS assay for inhibitors of Glutamate pyruvate transaminase 2 (GPT2) | Alanine aminotransferase 2 (Homo sapiens), Q8TD30 | Recombinant GPT2, coupled pyruvate oxidase/HRP Amplex Red fluorescence | Potency, µM (series often up to 57.7 µM), actives largely listed as inhibitors | 100,000 compounds, 0.25% hits | AID 1671188, 2021; note: nearly all actives have a fitted effect of over 60% in size
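Recombinant GPT2 (10ng/uL) with 250uM a-KG and 2mM L-alanine, 30 min at room temperature, in HEPES pH 7.5 buffer. Pyruvate detected by pyruvate oxidase/HRP/Amplex Red fluorescence after 30 min in the dark; AOA (50uM) as positive control.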
FLuc SDR no ATP – Firefly luciferase (FLuc-C-HiBiT) SDR gain of signal screen - without ATP. Purified FLuc-C-HiBiT, Nano-Glo HiBiT luminescence, no ATP. Potency, µM (titrated, usually from 32.7 µM), usual class: activators. shares compounds with FLuc inh-1. 1,300 compounds, 7.8% hits; note: nearly all actives have a fitted effect of over 55% in size
FLuc SDR ATP – Firefly luciferase (FLuc-C-HiBiT) SDR gain of signal screen - plus ATP | Potency, µM (series often up to 32.7 µM), most hits filed as activators | purified FLuc-C-HiBiT + ATP, HiBiT complementation luminescence | 1,300 compounds, 8.7% hits | shares compounds with FLuc inh-1;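 note: signal reports ligand binding via conformational change of the enzyme rather than luciferase catalysis; nearly all actives have a fitted effect of over 55% in size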
FLuc inh-2 – Firefly luciferase (FLuc-C-HiBiT) enzymatic inhibition screen - Functional assay; shares compounds with FLuc inh-1; purified FLuc-C-HiBiT enzyme, luciferin luminescence; Potency, µM (series often up to 32.7 µM), usual class: inhibitors; 1,300 compounds, 42% hits; AID 1963320, 2024; note: nearly all actives have a fitted effect of over 70% in size
Hits are given with their value; . = inactive; ? = inconclusive; / = no result given. Unless noted, calls come from the whole dose curve; as a rule, active = well fitted curve in the direction sought with a large enough effect; inconclusive = small, poorly fitted or top-dose-only effect, or another doubt; inactive = no such curve, though single readings can be large; an effect the other way counts as inactive or inconclusive.

SMILES | HEK cytotox | 3T3 cytotox | FLuc inh-1 | hNpr1 antagonist | GPT2 inhibitor | FLuc SDR no ATP | FLuc SDR ATP | FLuc inh-2
CCOc1ccc2nc(N(Cc3cccnc3)C(=O)c3cccs3)sc2c1 | / | / | / | / | / | . | . | .
O=C(NC[C@H]1Cn2cc(-c3ccc4c(c3)OCCCO4)nc2CO1)c1ccc2c(c1)OCO2 | ? | . | 10µM | . | . | ? | ? | ?
COCCCNc1ncnc2c1CN(c1cccc(C)c1)C(=O)CN2C | . | . | / | / | ? | / | / | /
CC(=O)NCCC1CCN(C(=O)Nc2ccc(C)cc2)CC1 | . | . | 8.9µM | . | . | ? | ? | ?
CN1c2cc(C(=O)Nc3cc(F)ccc3F)ccc2C(=O)N2CCCCCC21 (stereo unspecified) | ? | ? | 11µM | . | . | . | ? | ?
CC(C)(C)C(=O)N1CCCC1C(=O)N1CCC(c2nc3ccncc3[nH]2)CC1 (stereo unspecified) | . | . | / | / | . | / | / | /
CCC(=O)N1CCC2(CC1)CC(N(Cc1ccccc1)C1CC1)CCO2 (stereo unspecified) | . | . | . | . | . | / | / | /
COc1cccc(-c2cccc(C(=O)N3CCN(C(=O)Cc4ccccn4)CC3)c2)c1 | . | . | / | / | . | / | / | /
O=C(Nc1cccc(-c2ccc(N3CCOCC3)nn2)c1)Nc1cc(F)ccc1F | 79µM | ? | 0.89µM | 10µM | . | ? | ? | 2.5µM
O=C1[C@@H]2C[C@@H](O)CN2C2(CN(Cc3cccc(F)c3)C2)C(=O)N1Cc1ccccc1F | . | . | . | . | . | / | / | /
O=C(NCC1CNCCOC1)c1ccc2nc(-c3ccc(F)cc3)cn2c1 (stereo unspecified) | ? | ? | ? | . | . | / | / | /
CCOc1cccc2cc(-c3nc(-c4ccccc4C)no3)c(=O)oc12 | / | / | / | / | / | ? | ? | ?
COc1ccccc1C(=O)NCc1c[nH]c2ncccc12 | . | . | . | . | . | / | / | /
O=C(c1ccoc1)N1CCC(OCCOc2ccccc2)CC1 | . | . | / | / | . | / | / | /
Cc1ccc(CSc2nc3cccnc3n2Cc2ccc(C(=O)NCc3ccco3)cc2)cc1 | / | / | / | / | / | 3.9µM | ? | 0.62µM
Cn1ccc2c(C(=O)NCCC(N)=O)nc(-c3cccc(CO)c3)cc21 | . | ? | . | . | . | / | / | /
Cc1ccc(-c2ncc3c(n2)OCCN(Cc2ccc(F)cc2F)C3=O)cc1 | . | ? | 3.2µM | ? | . | . | . | .
Cc1c(NC(=O)Cc2ccccc2)cccc1-c1nc2ccccc2s1 | / | / | / | / | / | ? | . | ?
CCN(CC)C(=O)N1CCOC(c2ccc3cc(OC)ccc3c2)C1 (stereo unspecified) | ? | ? | 1.6µM | 11µM | . | . | ? | 5.6µM
CCC(=O)NCCC1CCN(C(=O)Nc2ccc(C)c(F)c2)CC1 | . | . | 11µM | . | . | ? | ? | ?
O=C(c1cc(-c2ccc(F)cc2)nc2ccccc12)N1CCC(c2nc(C3CCOCC3)no2)C1 (stereo unspecified) | ? | ? | 10µM | . | . | ? | . | ?
